This passage reports outcome and AC50 results from PubChem BioAssay (EPA / NIEHS).

For orientation: AC50 means the concentration at which the activity in the assay is half-maximal.

Calls of active or inactive are those of the source. How the source made its calls: active means hit-call score of the fitted dose curve at least 0.9, where 1 is the maximum; inactive means score below 0.9.

The nature of this assay: APR_HepG2_StressKinase_1hr: Apredica 1-hour HepG2 Assay for Stress Kinase (AID 2282906). The conditions noted are these: HepG2 stress kinase (phospho-c-Jun) imaging, actives raise or lower the signal. As to the method: APR_HepG2_1hr is a cell-based, multiplexed-readout assay that uses HepG2, a human liver cell line, with measurements taken at 1 hour after chemical dosing in a 384-well plate.APR_HepG2_StressKinase_1hr is one of 10 assay component(s) measured or calculated from the APR_HepG2_1hr assay. It is designed to make measurements of enzyme activity, a form of enzyme reporter, as detected with fluorescence intensity signals by HCS Fluorescent Imaging technology.Data from the assay component APR_HepG2_StressKinase_1hr was analyzed into 1 assay endpoint. This assay endpoint, APR_HepG2_StressKinase_1hr, was analyzed with bidirectional fitting relative to DMSO as the negative control and baseline of activity. Using a type of enzyme reporter, measures of protein for gain or loss-of-signal activity can be used to understand the signaling at the pathway-level as they relate to the gene . Furthermore, this assay endpoint can be referred to as a primary readout, because this assay has produced multiple assay endpoints where this one serves a signaling function. To generalize the intended target to other relatable targets, this assay endpoint is annotated to the cell cycle intended target family, where the subfamily is stress response.
Cells were treated with dimethyl sulfoxide (DMSO) as a solvent control at a final concentration of 0.5% v/v or with compounds in DMSO with a resulting final DMSO concentration of 0.5% v/v. Compound treatment was done at concentrations of 0.39, 0.78, 1.56, 3.12, 6.24, 12.5, 25, 50, 100, and 200 uM in duplicate on each plate. Cells were treated with compounds for 1, 24, or 72 hr. Carbonyl […] m-chloro-phenylhydrazone (CCCP) and taxol were used as positive controls for mitochondrial function and cytoskeletal stability, respectively; DMSO served as the negative control for this experiment. Cells were fixed by the direct addition of 50 uL formaldehyde in Hank's Balanced Salt Solution (HBSS) to a final concentration of 3.7%. After incubation in the fixation medium for 30 min at room temperature (293-298 K), cells were rinsed twice with HBSS and treated with cell permeabilization buffer (16 uL of 0.5% Triton X-100) for 10 min at room temperature (293-298 K) before labeling. For mitochondrial membrane potential and mitochondrial measurements, pre-fixed cells were incubated with 50 uL of MitoTracker Red CMXRos (Invitrogen) at a concentration of 250 nM for 30 min before fixation. In the remaining cases, post-fixed cells were labeled by incubation with a multiplexed mixture of primary antibodies in HBSS for 60 min at room temperature (293-298 K) to detect immunoreactivity of c-Jun (1:500), phospho-histone H3 (1:100), phospho-histone H2A.x (1:200), p53 (1:400), alpha-tubulin (1:200) and Hoechst 33342 (2 ug/mL). Cells were labeled for multiplexed imaging on two separate plates: a) Hoechst 33342, MitoTracker Red, phospho-histone H3, and alpha-tubulin, and b) Hoechst 33342, phospho-histone H2A.x, and c-Jun. A final rinse with HBSS (50 uL) was performed before analysis. The primary and secondary antibodies for the proteins were phospho-histone H3 (rabbit anti-phospho-histone H3 and FITC-donkey anti-rabbit IgG), phospho-histone H2A.x (mouse anti-phospho-histone H2A.x and FITC-donkey anti-mouse IgG), c-Jun (rabbit anti-phospho-c-Jun and Cy3-donkey anti-rabbit IgG), p53 (sheep anti-p53 and Cy5-donkey anti-sheep IgG), alpha-tubulin (mouse anti-alpha-tubulin and Cy5-donkey anti-mouse IgG). These antibodies are available as the CellCiphr HepG2 assay kit (Millipore).Digital images of each well were captured using a Cellomics ArrayScan VTI (Thermo Scientific Cellomics) (0.8 NA objective, 0.63x optical coupler, and XF-93 filter set) at 20x magnification. The images were acquired using the autofocus feature of the ArrayScan instrument, which entails the following steps. First, the camera focuses on channel 1 (Hoechst 33342), where nuclei are identified. Second, a Z offset of 1 um is used for capturing mitochondria (MitoTracker Red). […]
Take `COC(=O)c1ccc(I)cc1S(=O)(=O)NC(=O)Nc1nc(C)nc(OC)n1`: the call was inactive.

As to `CCCN(CCC)C(=O)SCC`, the call was inactive.

With `CCCCC(CC)COC(=O)c1ccccc1C(=O)O` (stereo not given), the compound was called inactive.

`CSC(=O)c1cccc2nnsc12`: the call was inactive.

For `S=C(S)NCCNC(=S)S.[Mn+2].[S-]C([S-])=NCCN=C([S-])[S-].[Zn+2]`, the compound was classed as inactive.

With `COC(=O)CSc1cc(N=c2sc(=O)n3n2CCCC3)c(F)cc1Cl`, the call was inactive.

With `CCC(C)OC(=O)N1CCCCC1CCO` (stereo not given), the outcome was inactive.

Regarding `CCCCCOC(=O)COc1cc(N2C(=O)C3=C(CCCC3)C2=O)c(F)cc1Cl`, the AC50 is 87.4 µM (active).

For the compound `CCCN(CCC)c1c([N+](=O)[O-])cc(C(F)(F)F)c(N)c1[N+](=O)[O-]`, the AC50 was 75.8 µM (active).

For the compound `CCCCCCC(C)OC(=O)COc1nc(F)c(Cl)c(N)c1Cl` (stereo not given), the compound was called inactive.

For the compound `COc1c(Cl)ccc(Cl)c1C(=O)O`, the call was inactive.

`S=C([S-])NCCNC(=S)[S-].[Mn+2]`: the result was inactive.

`CCN(Cc1c(F)cccc1Cl)c1c([N+](=O)[O-])cc(C(F)(F)F)cc1[N+](=O)[O-]`: the compound was called inactive.

As for `COCCO`, the compound was classed as inactive.

Turning to `CCOC(=O)C(C)Oc1ccc(Oc2cnc3cc(Cl)ccc3n2)cc1` (stereo not given), the result was inactive.

Consider `CCOC(=O)COc1cc(-n2ncc(C(F)(F)F)c(C)c2=O)c(F)cc1Cl`, for which the result was inactive.

For `N#CSCSc1nc2ccccc2s1`, the AC50 was 33.3 µM (active).

`c1ccc2[nH]c(-c3cscn3)nc2c1`: the result was inactive.

Turning to `Cc1nn(C)c(Oc2ccccc2)c1C=NOCc1ccc(C(=O)OC(C)(C)C)cc1`, the compound was called inactive.

For `Oc1ccc(C(c2ccc(O)cc2)C(Cl)(Cl)Cl)cc1`, the AC50 was 94.2 µM (active).

In the case of `C#CCOC(=O)[C@@H](C)Oc1ccc(Oc2ncc(Cl)cc2F)cc1`, the compound was called inactive.

For the compound `CCCCOC(=O)[C@@H](C)Oc1ccc(Oc2ccc(C(F)(F)F)cn2)cc1`, the call was inactive.

Consider `CCCCOC(=O)C(C)Oc1ccc(Oc2ccc(C(F)(F)F)cn2)cc1` (stereo not given), for which the outcome was inactive.

Consider `COc1nc(C)nc(NC(=O)NS(=O)(=O)c2ccccc2OCCCl)n1`, for which the compound was called inactive.

Turning to `COC(=O)c1ccccc1S(=O)(=O)NC(=O)Nc1nc(OC(F)F)cc(OC(F)F)n1`, the call was inactive.

As for `CCOC(=O)[C@H](C)Oc1ccc(Oc2nc3ccc(Cl)cc3o2)cc1`, the outcome was inactive.

On to `c1ccc(Nc2ccccc2)cc1`, for which the outcome was inactive.

Take `CC(C)(C)[C@@H](O)[C@@H](Cc1ccc(Cl)cc1)n1cncn1`: the outcome was inactive.

In the case of `CC1(C)C(C=C(Cl)Cl)C1C(=O)OCc1cccc(Oc2ccccc2)c1` (stereo not given), the compound was classed as inactive.

Turning to `OB(O)O`, the compound was called inactive.

Take `CCCOC(=O)NCCCN(C)C`: the result was inactive.

Turning to `CCOC(=O)NCCOc1ccc(Oc2ccccc2)cc1`, the result was inactive.

For `CCCOC(=O)c1ccc(C(=O)OCCC)nc1`, the compound was classed as inactive.

Turning to `CCSC(=O)N(CC(C)C)CC(C)C`, the call was inactive.

Regarding `CCC(O)=C1C(=O)CC(C(=O)O)CC1=O` (stereo not given), the outcome was inactive.

In the case of `O=C(O)C1(C(=O)Nc2ccc(Cl)cc2Cl)CC1`, the call was inactive.

As for `COC(=O)c1ccccc1C(=O)O`, the outcome was inactive.

Take `CC(C)(c1ccc(O)cc1)c1ccc(O)cc1`: the compound was classed as inactive.

As to `CCNc1nc(N)nc(Cl)n1`, the outcome was inactive.

As to `CCCCC(CC)CN1C(=O)C2C3C=CC(C3)C2C1=O` (stereo not given), the compound was classed as inactive.
